Measurements taken from PubChem BioAssay AID1159580 (chemical genetic matrix, 2015).
About 2,000 (36%) of roughly 5,500 compounds were called active. About 18% were inconclusive and are not listed. Cut-off read from the data, not from the text of the source: active = normalized growth mostly below about 0.91 (no sharp cut-off); inconclusive = no clear call, values can overlap the other calls; inactive = mostly above about 0.92. This is one part of the list.

Experiment: chemical genetic growth profiling, strain panel (AID 1159580);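 note: tested at 20 µM; growth read once vehicle control cultures reached saturation at 30 °C; 1 = growth at the plate median or of vehicle wells; lower values mean less growth of the strain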
Conditions: S. cerevisiae deletion strains, growth OD

Measured: normalized growth

CCN1C[C@]2(OC(=O)c3ccccc3NC(C)=O)CCC(OC)[C@]34C1[C@H](CC23)[C@@]1(O)CC(OC)[C@H]2CC4C1(O)[C@H]2OC (stereo not given in full)
inactive: locus YAL021C, strain ccr4, active compounds read low 0.966 | locus YAL026C, strain drs2, active compounds read low 0.981 | locus YAL030W, strain snc1, active compounds read low 0.977 | locus YBL061C, strain skt5, active compounds read low 0.971 | locus YBR009C, strain hhf1, active compounds read low 0.985 | locus YBR023C, strain chs3, active compounds read low 0.977 | locus YBR171W, strain sec66, active compounds read low 0.96 | locus YBR231C, strain swc5, active compounds read low 0.972 | locus YBR279W, strain paf1, active compounds read low 0.979 | locus YCL011C, strain gbp2, active compounds read low 0.947 | locus YCL016C, strain dcc1, active compounds read low 0.971 | locus YCL061C, strain MRC1, active compounds read low 1 | locus YCL069W, strain vba3, active compounds read low 0.955 | locus YCR088W, strain abp1, active compounds read low 0.946 | locus YDL005C, strain med2, active compounds read low 0.948 | locus YDL040C, strain nat1, active compounds read low 0.969 | locus YDR001C, strain nth1, active compounds read low 0.977 | locus YDR069C, strain doa4, active compounds read low 0.953 | locus YDR137W, strain rgp1, active compounds read low 1.02 | locus YDR159W, strain sac3, active compounds read low 0.979 | locus YDR195W, strain ref2 0.963 | locus YDR297W, strain sur2, active compounds read low 0.967 | locus YDR334W, strain swr1, active compounds read low 0.974 | locus YDR335W, strain msn5, active compounds read low 0.958 | locus YDR392W, strain spt3, active compounds read low 0.921 | locus YEL003W, strain gim4, active compounds read low 0.98 | locus YEL037C, strain rad23, active compounds read low 0.958 | locus YEL061C, strain CIN8 (second series), active compounds read low 0.963 | locus YER015W, strain faa2, active compounds read low 0.974 | locus YER016W, strain bim1, active compounds read low 0.979 | locus YER111C, strain swi4, active compounds read low 0.986 | locus YER155C, strain BEM2 (second series), active compounds read low 0.974 | locus YFR010W, strain ubp6, active compounds read low 0.975 | locus YGL167C, strain pmr1, active compounds read low 0.974 | locus YGL173C, strain kem1, active compounds read low 0.972 | locus YGL227W, strain vid30, active compounds read low 0.956 | locus YGL240W, strain doc1, active compounds read low 0.973 | locus YGL253W, strain hxk2, active compounds read low 0.963 | locus YHR013C, strain ard1, active compounds read low 0.969 | locus YHR027C, strain rpn1, active compounds read low 0.992 | locus YHR030C, strain SLT2, active compounds read low 0.976 | locus YHR079C, strain IRE1, active compounds read low 0.98 | locus YHR142W, strain chs7, active compounds read low 0.95 | locus YJL092W, strain hpr5, active compounds read low 0.953 | locus YJL095W, strain BCK1 (second series), active compounds read low 0.974 | locus YJL095W, strain BCK1, active compounds read low 0.97 | locus YJL115W, strain asf1, active compounds read low 0.973 | locus YJL129C, strain trk1, active compounds read low 0.961 | locus YJL154C, strain vps35, active compounds read low 0.952 | locus YJL164C, strain tpk1, active compounds read low 0.983 | locus YJL166W, strain qcr8, active compounds read low 0.979 | locus YJL187C, strain SWE1, active compounds read low 0.987 | locus YJR066W, strain TOR1, active compounds read low 0.975 | locus YKL160W, strain elf1, active compounds read low 0.979 | locus YKR026C, strain gcn3, active compounds read low 0.975 | locus YKR091W, strain srl3, active compounds read low 0.979 | locus YLL001W, strain dnm1, active compounds read low 0.993 | locus YLL026W, active compounds read low 0.984 | locus YLL041C, strain sdh2, active compounds read low 0.978 | locus YLR027C, strain aat2, active compounds read low 0.967 | locus YLR113W, strain HOG1, active compounds read low 0.969 | locus YLR221C, strain rsa3, active compounds read low 0.976 | locus YLR258W, strain gsy2, active compounds read low 0.974 | locus YLR262C, strain YPT6 (second series), active compounds read low 1.04 | locus YLR320W, strain mms22, active compounds read low 0.983 | locus YLR342W, strain FKS1, active compounds read low 0.961 | locus YLR357W, strain rsc2, active compounds read low 0.945 | locus YLR370C, strain arc18, active compounds read low 0.973 | locus YLR384C, strain iki3, active compounds read low 0.959 | locus YML120C, strain ndi1, active compounds read low 0.974 | locus YMR058W, strain fet3, active compounds read low 0.989 | locus YMR125W, strain sto1, active compounds read low 0.953 | locus YMR129W, active compounds read low 0.98 | locus YMR205C, strain PFK2, active compounds read low 0.993 | locus YMR231W, strain pep5, active compounds read low 0.953 | locus YNL071W, strain lat1, active compounds read low 0.956 | locus YNL183C, strain NPR1, active compounds read low 0.905 | locus YNL209W, strain ssb2, active compounds read low 0.974 | locus YNL248C, strain rpa49, active compounds read low 0.98 | locus YNL322C, strain KRE1 (second series), active compounds read low 0.972 | locus YNR049C, strain mso1, active compounds read low 0.979 | locus YOR001W, strain rrp6, active compounds read low 0.961 | locus YOR070C, strain gyp1, active compounds read low 0.964 | locus YOR080W, strain dia2, active compounds read low 0.97 | locus YOR083W, strain WHI5, active compounds read low 0.973 | locus YOR106W, strain vam3, active compounds read low 0.959 | locus YOR231W, strain MKK1, active compounds read low 0.978 | locus YOR265W, strain rbl2, active compounds read low 0.982 | locus YOR270C, strain vph1, active compounds read low 0.975 | locus YOR290C, strain snf2, active compounds read low 0.986 | locus YPL051W, strain arl3, active compounds read low 0.979 | locus YPL078C, strain atp4, active compounds read low 0.971 | locus YPL106C, strain sse1, active compounds read low 0.923 | locus YPL240C, strain hsp82, active compounds read low 0.963 | locus YPL256C, strain CLN2, active compounds read low 0.956
